Experimental data as given in PubChem BioAssay AID687022 (Broad Institute, 2013).
In all, about 1,000 compounds went through this assay and about 360 (36%) were called active. Only a sample is shown. Values without a mark were called inactive.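 Rule for the calls: active = Fitted curve of melting temperature shift crosses the 1.0 threshold at or below the sample's highest valid tested concentration; inconclusive = Flat fit with activity 30 to 70, or invalid fit; inactive = Opposite direction, flat within 30, or no crossing.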

target: Fibroblast growth factor 22 (Homo sapiens) (UniProt Q9HCT0); assay: binders of human FGF22 protein, dose response, FGF22 synaptogenesis inhibitor project, biophysical, thermal shift, cherry-pick (AID 687022); conditions: recombinant FGF22 thermal shift, SYPRO orange melting; series mostly up to 38 µM; Tm shift activity: at the top concentration; note: reference of the scale not given here
Sequence (Q9HCT0 whole entry, looked up): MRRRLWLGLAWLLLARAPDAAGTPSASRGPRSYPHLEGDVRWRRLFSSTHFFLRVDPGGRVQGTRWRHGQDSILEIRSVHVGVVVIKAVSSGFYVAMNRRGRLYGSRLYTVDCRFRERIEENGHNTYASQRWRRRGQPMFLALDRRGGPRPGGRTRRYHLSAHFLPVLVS

Compound	Tm shift activity
Cc1[nH]c(=O)[nH]c(=O)c1S(=O)(=O)Nc1cccc([N+](=O)[O-])c1C	0.356%
CCCNC(=O)N1CC(=O)N2[C@H](C1)[C@@H](c1ccc(-c3cccc(C)c3)cc1)[C@@H]2CO	-0.204%
O=c1cc[nH]c2ccc(Cl)cc12	-0.177%
CC(=O)c1cccc(NC(=O)C2CCCN2S(=O)(=O)c2cccs2)c1 (stereo not drawn)	0.238%
COc1ccc(CCC(C)NC(=O)Cc2ccc(OC)c(OC)c2)c(OC)c1 (stereo not drawn)	-0.077%
CCCN(C)C[C@H]1Oc2cc(-c3ccncc3)ccc2S(=O)(=O)N([C@H](C)CO)C[C@H]1C	-0.032%
O=C1C2C(C(=O)N1CCc1ccccc1)C1C=CC2C12CC2 (stereo not drawn)	-0.247%
CCOC(=O)C1CCC(CNCc2ccccc2C)CC1 (stereo not drawn)	0.003%
N#CCSc1n[nH]c2nc3c(c(=O)n12)C1(CCCCC1)Cc1ccccc1-3	0.19%
COc1cc(C(=O)NC(=S)Nc2ccccc2[N+](=O)[O-])cc(OC)c1OC	-0.198% [at 19.5 µM]
C/C(=N\NC(=O)CNC(=O)c1ccncc1)c1ccc(C)cc1	-0.146%
CN(CC(=O)Nc1ccccc1Cl)C(=O)COC(=O)c1nc(Cl)ccc1Cl	-0.071%
CCn1c(O)c(C=NCc2ccccc2)sc1=S	0%
C[C@@H]1CN([C@H](C)CO)C(=O)Cc2cc(NS(C)(=O)=O)ccc2O[C@@H]1CN(C)Cc1ccc(C(=O)O)cc1	0.177% [at 42 µM]
CC(C)CC#Cc1cnc2c(c1)C(=O)N([C@@H](C)CO)C[C@H](C)[C@@H](CN(C)Cc1ccccn1)O2	0.044%
O=C(CCc1ccc(S(=O)(=O)N2CCOCC2)cc1)Nc1ccccc1F	-0.061%
C/C=C/c1ccc([C@@H]2[C@H](C#N)N(C(=O)CN3CCOCC3)[C@H]2CO)cc1	-0.102% [at 42 µM]
COc1cc(CCC(=O)OCC(=O)Nc2ccc(C)cc2Br)cc(OC)c1OC	-0.237%
CN1CCN(C(=O)C[C@@H]2CC[C@H]3[C@@H](COC[C@H](O)CN3CC3CCCCC3)O2)CC1	0.165%
C[C@H]1CN([C@@H](C)CO)S(=O)(=O)c2ccc(/C=C/c3ccccc3)cc2O[C@@H]1CN(C)Cc1ccc(C(=O)O)cc1	-0.154% [at 42 µM]
CCCC#Cc1ccc2c(c1)O[C@H](CN(C)C(C)=O)[C@@H](C)CN([C@@H](C)CO)S2(=O)=O	-3.12%
C[C@H]1CN([C@@H](C)CO)S(=O)(=O)c2ccc(C#Cc3ccncc3)cc2O[C@H]1CN(C)C(=O)Nc1ccc2c(c1)OCO2	0.854%

Compound	Tm shift activity
COc1cc(C2C(C#N)=C(N)Oc3n[nH]c(-c4cccnc4)c32)cc(Br)c1O (stereo not drawn)	-0.165%
C[C@@H]1CN([C@@H](C)CO)C(=O)CCCn2nncc2CO[C@H]1CN(C)Cc1ccccc1C(=O)O	-0.141% [at 42 µM]
CCN1C(=O)c2cccc3c(S(=O)(=O)Nc4ccc(O)c(C(=O)O)c4)ccc1c23	0.895% [at 5 µM]
O=C(COc1ccc(S(=O)(=O)Nc2ccccc2)cc1)NCc1ccncc1	0.021%
CN(C)CCN1C(=O)C2C3C=CC(C3)C2C1=O (stereo not drawn)	0.54%
COCC(=O)N(C)C[C@H]1Oc2cc(C#Cc3ccccc3)ccc2S(=O)(=O)N([C@H](C)CO)C[C@H]1C	0.274% [at 42 µM]
O=C(NCC[C@@H]1CC[C@@H](NC(=O)C2CCOCC2)[C@H](CO)O1)Nc1ccc(Cl)cc1	0.778% [at 42 µM]
CC(C)NC(=O)Nc1ccc2c(c1)C(=O)N([C@H](C)CO)C[C@H](C)[C@H](CN(C)C(=O)Nc1cccc3ccccc13)O2	-0.245% [at 42 µM]
O=C(O)C1CSC2(CCN(Cc3ccccc3)CC2)N1 (stereo not drawn)	-0.082%
Fc1ccccc1Nc1n[nH]c(=S)s1	-3.98%
COc1cc(/C=N/NC(=O)c2ccncc2)ccc1OCC(=O)Nc1cccc([N+](=O)[O-])c1	-0.027%
O=C(N/N=C/c1cccc(O)c1)c1cc(-c2ccc3c(c2)OCO3)n[nH]1	0.613%
CC(=O)N(C)C[C@@H]1Oc2ncc(C#CC(C)(C)O)cc2C(=O)N([C@@H](C)CO)C[C@H]1C	-0.011%
Cc1nc2cc(C(=O)NCc3ccc4c(c3)OCO4)ccc2n1-c1ccc(Br)cc1	0.351%
O=[N+]([O-])c1ccc2oc(/C=C/c3ccc(O)cc3)nc2c1	-0.179%
C[C@@H]1CN([C@@H](C)CO)C(=O)c2cc(NS(C)(=O)=O)ccc2O[C@@H]1CN(C)Cc1ccc2c(c1)OCO2	-0.083%
C[C@H](CO)N1C[C@H](C)[C@H](CN(C)C(=O)CC2CC2)Oc2ncc(C#CC3(O)CCCC3)cc2C1=O	-0.167%
O=C(NC[C@@H]1[C@H](c2ccccc2)[C@H](CO)N1C(=O)Cc1cccnc1)C1CC1	-0.166% [at 42 µM]
CCc1cccc(NS(=O)(=O)c2ccc3c(c2)NC(=O)CC(=O)N3)c1	0.132%
CCC(=O)N1CC2(C1)[C@H](c1ccc(-c3cccc(C)c3)cc1)[C@@H](CO)N2S(C)(=O)=O	-0.418%
O=C(C1CCOCC1)N1C[C@@H]2[C@H](c3ccccc31)[C@@H](CO)N2Cc1ccccc1	-0.009% [at 42 µM]
CC(OC(=O)c1ccccc1)C(=O)NCCC1=CCCCC1 (stereo not drawn)	-0.183%

Compound	Tm shift activity
O=C(COc1cccc(Cl)c1)NCC(c1cccs1)N1CCOCC1 (stereo not drawn)	-0.157%
Cc1cccc(NC(=O)COc2coc(CN3CCc4ccccc4C3)cc2=O)c1	0.031%
c1ccc(NCc2ccccn2)cc1	0.047%
CN1CCN(C(=O)C[C@H]2C=C[C@@H](NC(=O)c3ccc4c(c3)OCO4)[C@H](CO)O2)CC1	0.43% [at 42 µM]
CN(C)S(=O)(=O)n1cnc([C@@H]2[C@@H]3C(=O)OC[C@@H]3C[C@]23N=CN(Cc2ccccc2)C3=O)c1	-0.031%
CCc1ccc(NC(=O)c2ccc(-n3cncn3)c([N+](=O)[O-])c2)cc1	0.367%
Cc1nc2ccc(NC(=O)c3cc([N+](=O)[O-])cc([N+](=O)[O-])c3Cl)cc2s1	0.47%
COc1cc([N+](=O)[O-])ccc1NC(=O)CN1CCCC1	0.026%
O=C(Nc1cccc2ccccc12)c1cccc([N+](=O)[O-])c1	0.033%
O=[N+]([O-])c1ccc2nc(-c3ccc(Cl)cc3)[nH]c2c1	0.366%
CN=C1NN=C(c2cc(C)n(-c3c(C)n(C)n(-c4ccccc4)c3=O)c2C)CS1	-0.139%
Cc1ccc(-c2c[n+](CC(=O)Nc3ccc(C)cc3C)c3n2CCC3)cc1	-0.152%
Cn1cccc1/C=N/NC(=O)Cc1cccc2ccccc12	-0.271%
COC(=O)Cc1n[nH]c(=O)c2ccccc12	-0.034%
N#CCC(=O)Nc1ccc(C(=O)NCCc2c[nH]c3ccccc23)cc1	-0.09% [at 10 µM]
O=C(NCCc1c[nH]c2ccccc12)C(=O)NCC1CCCO1 (stereo not drawn)	-0.006%
COc1cccc(S(=O)(=O)Nc2ccc3c(c2)[C@@H]2C[C@H](CC(=O)NC4CCCCC4)O[C@@H](CO)[C@@H]2O3)c1	-0.228%
C=CCC1c2cccc(C(=O)O)c2C(=O)N1c1cccc(OC)c1 (stereo not drawn)	0.004%
COCC(=O)Nc1ccc2c(c1)[C@H]1C[C@@H](CC(=O)NCc3ccccn3)O[C@H](CO)[C@H]1O2	-0.244%
CCOC(=O)c1c(C)oc2cc(Br)c(O)c(Br)c12	0.458%
C[C@H]1CN([C@@H](C)CO)C(=O)c2cc(NS(=O)(=O)c3ccc(Cl)cc3)ccc2O[C@@H]1CN(C)C(=O)Nc1ccc2c(c1)OCO2	0.029% [at 42 µM]
CCC(=O)N1[C@H](CO)[C@@H](c2ccccc2)[C@H]1CN(C)C(=O)CN1CCOCC1	-0.119%

Compound	Tm shift activity
O=C(c1cccc(F)c1)N1C[C@H]2[C@@H](c3ccccc31)[C@@H](CO)N2C(=O)c1ccccn1	-0.197% [at 42 µM]
CCOc1ccc(NC(=O)c2cccc(-n3cccc3)c2)cc1S(=O)(=O)N1CCOCC1	0.046%
CC(C)NC(=O)N1[C@H](CO)[C@H](c2ccccc2-c2ccc(F)cc2)[C@@H]1C#N	0.245%
O=C(O)C1CCN(S(=O)(=O)Cc2ccccc2)CC1	0.131%
COc1ccc(NC(=O)CN(c2ccc(C(C)C)cc2)S(=O)(=O)c2c(C)noc2C)cc1OC	-0.176%
CO[C@@H]1CN(C)C(=O)c2cc(NC(=O)C3CCCC3)ccc2OC[C@H](C)N(CCC(F)(F)F)C[C@H]1C	-0.068%
NS(=O)(=O)c1ccc2c(c1)C(=NO)c1cc(S(N)(=O)=O)ccc1-2	0.643%
Oc1c(CN2CCOCC2)cc(CN2CCOCC2)c(O)c1O	0.514%
O=C(Nc1ccccc1Cl)N1[C@H](CO)[C@@H]2c3ccccc3NC[C@@H]21	-0.115%
COc1ccc(NS(=O)(=O)c2cc(N=Nc3c(O)[nH]c(=O)[nH]c3=O)ccc2Cl)cc1	-0.202%
COc1ccccc1C(=O)N1C[C@H]2[C@@H](c3ccccc31)[C@H](CO)N2C(=O)C1CCCCC1	-0.165%
N#C[C@@H]1[C@@H](c2ccc(C3=CCCCC3)cc2)[C@H](CO)N1S(=O)(=O)c1ccccc1	0.72%
Cc1cccc(C(=O)NNC(=O)c2ccc(NS(=O)(=O)c3cccs3)cc2)c1C	-0.21%
COc1ccccc1NC(=O)c1ccc(NC(=O)COC(=O)c2ccc(O)cc2)cc1	0.436%
COc1ccccc1N(C)S(=O)(=O)c1ccc(C(=O)Nc2ccc(C(N)=O)cc2)cc1	0.212%
CCC(C)N(C(=O)COc1ccc(-c2nnco2)cc1)C1CCS(=O)(=O)C1 (stereo not drawn)	-0.201%
O=C(Nc1cccc(S(=O)(=O)N2CCCCC2)c1)C1=NN(c2ccccc2)C(=O)CC1	0.048%
COc1cccc(NC(=O)N[C@@H]2CC[C@@H](CC(=O)Nc3ccccc3)O[C@H]2CO)c1	0.248%
CN(C)CC(=O)Nc1ccc2c(c1)[C@H]1C[C@@H](CC(=O)NCC3CC3)O[C@H](CO)[C@H]1O2	-0.011%
COC(=O)[C@]1(C)N[C@H](c2ccc(-c3ccccc3)cc2)[C@@H]2C(=O)N(C)C(=O)[C@@H]21	-0.021%
Cc1ccc(S(=O)(=O)Nc2ccc3c(c2)CC(=O)N([C@H](C)CO)C[C@@H](C)[C@H](CN(C)C(=O)Nc2ccccc2)O3)cc1	-0.162%
COc1ccc(C(=O)Nc2ccccc2N2CCOCC2)cc1S(=O)(=O)N1CCOCC1	-0.009%
